Laboratory results published in PubChem BioAssay AID1259240 (Keith Lab, Institute of Cancer Science, University of …, 2017).
Calls of active or inactive are those of the source. Rule as the data show it: active = fold change mostly below about -2 (no sharp cut-off); inactive = mostly above about -1.8.

Test: TERT promoter activity modulators, primary screen, cell-based, luciferase reporter, human (AID 1259240)
Conditions: A2780 TERT promoter luciferase reporter, 16 h; at 20 µM, fold versus average of vehicle-only wells

| SMILES | fold change | outcome |
| --- | --- | --- |
| CN(C)c1nc(C(N)=O)nc(N2CCOCC2)n1 | 1.62 (inactive) |  |
| O=C(O)CN1C(=O)/C(=C/c2ccc(SCc3ccccc3)o2)SC1=S | 1.04 (inactive) |  |
| CCOC(=O)C1=C(CS(=O)(=O)c2ccc(Cl)cc2)NC(=O)NC1c1ccc(F)cc1 (centres undefined) | 1.41 (inactive) |  |
| O=C(NCC1(c2ccccc2)CCCC1)c1ccc2c(=O)n3c(nc2c1)CCCCC3 | -1.33 (inactive) |  |
| O=C(Nc1cccnc1)c1ccc2c(c1)C1C3CCC(C3)C1C(c1ccccc1)N2 (centres undefined) | -1.08 (inactive) |  |
| COCCn1cc(/C=C2/C(=O)Nc3ccccc32)c2ccccc21 | 1.23 (inactive) |  |
| Cc1cc(Oc2ccccc2)nc(SCC(N)=O)n1 | 1.5 (inactive) |  |
| O=C(ON=C1CCCC1)c1sc2ccccc2c1Cl | -1.7 (inactive) |  |
| COC(=O)C1Cc2cc(OC)c(OC)cc2C(Cc2ccc(OC)c(OC)c2)=N1 (centres undefined) | -1.78 (inactive) |  |
| O=C1C2CCCCC2C(=O)N1c1nc2nc(-c3ccccc3)cc(=O)n2[nH]1 (centres undefined) | 1.17 (inactive) |  |
| CCc1ccc2nc(NC3=NCN(CCN4CCOCC4)CN3)nc(C)c2c1 | -1.26 (inactive) |  |
| Cc1noc(C(=O)NC(C)C)c1Cl | 1.11 (inactive) |  |
| O=C(CSc1nnc2ccc3ccccc3n12)Nc1ccc2c(c1)OCCO2 | 1.3 (inactive) |  |
| Nc1nc(SCC(=O)NCCCN2CCOCC2)nc2sc3c(c12)CCC3 | -1.53 (inactive) |  |
| CC(NC(=O)c1cnn2c(C(F)F)cc(-c3ccccc3)nc12)c1ccccc1 (centres undefined) | -1.39 (inactive) |  |
| CCN1CCN(C(=O)CN2C(=O)COc3ccc(S(=O)(=O)N4CCC(C)CC4)cc32)CC1 | 1.16 (inactive) |  |
| COC(=O)CCn1nc(-c2ccc(Cl)cc2)c2ccccc2c1=O | -1.07 (inactive) |  |
| CCOc1ccc(N2CC(O)=C(c3nc4ccccc4c(=O)[nH]3)C2=N)cc1 |  | inactive |
| O=C(C1CCN(S(=O)(=O)c2cccc3cccnc23)CC1)N1CCn2c1nc1ccccc12 | 1.05 (inactive) |  |
| COc1ccc(Br)cc1/C=c1\sc2nc(-c3ccco3)nn2c1=O | 1.22 (inactive) |  |
| Nc1cc(-c2ccccc2)nn1S(=O)(=O)c1cccc([N+](=O)[O-])c1 | 1.1 (inactive) |  |
| COc1ccc(OC(C)c2nc(-c3ccc(OC)cc3)no2)cc1 (centres undefined) | 1.61 (inactive) |  |

| SMILES | fold change | outcome |
| --- | --- | --- |
| Cc1ccc(-c2cc(C(F)F)n3ncc(C(=O)N4CC(C)OC(C)C4)c3n2)cc1 (centres undefined) | -2.07 (active) |  |
| CS(=O)(=O)N1N=C(c2cccs2)CC1c1ccccc1F (centres undefined) | -1.2 (inactive) |  |
| COc1ccc(-c2nc(CSc3nc4ccncc4[nH]3)c(C)o2)cc1 | -1.53 (inactive) |  |
| Cc1cc(C)nc(SCC(=O)Nc2ccc(S(=O)(=O)Nc3onc(C)c3C)cc2)n1 | 1.02 (inactive) |  |
| CS(=O)(=O)Nc1ccc(Cl)c2cccnc12 | -2.8 (active) |  |
| Cn1c(=O)oc2cc(S(=O)(=O)N3CCCC(C(=O)NC4CCCCCCC4)C3)ccc21 (centres undefined) | 1.03 (inactive) |  |
| CC(C)Oc1ccc(C2CC(=O)Nc3cc4c(cc32)OCCO4)cc1 (centres undefined) | 1 (inactive) |  |
| Cc1nc(SCc2cccc(C(F)(F)F)c2)c2c(=O)n(C)c(=O)n(C)c2n1 | 1.26 (inactive) |  |
| Clc1ccc(CNc2ncnc3nc[nH]c23)cc1 | 2.09 (active) |  |
| O=C(CSc1nc(-c2cccs2)cc(C(F)(F)F)n1)NCc1cccnc1 | -2.7 (active) |  |
| O=C(O)COc1ccc(/C=C2/NC(=O)N(c3ccccc3)C2=O)cc1 | -1.53 (inactive) |  |
| COc1cc(OC)c(-c2nc(-c3ccc(C)cc3)no2)cc1OC | 1.55 (inactive) |  |
| O=c1oc2cc(O)ccc2cc1S(=O)(=O)c1ccccc1 | -1.16 (inactive) |  |
| O=C(C1CCCN1S(=O)(=O)c1cccc2nsnc12)N1CCN(c2ccccn2)CC1 (centres undefined) | -1.3 (inactive) |  |
| CCOC(=O)N1CCC(Nc2c(N3CCN(c4ccc(C(C)=O)cc4)CC3)c(=O)c2=O)CC1 | -1.1 (inactive) |  |
| O=C(Nc1ccc2nc3n(c(=O)c2c1)CCCCC3)C(=O)N1CCOCC1 | 1.01 (inactive) |  |
| CSc1ccc(CCNc2ccc3nnc(-c4ccccc4)n3n2)cc1 | 1.07 (inactive) |  |
| CC(=O)c1ccc2c(c1)c1ccccc1n2C | -3.04 (active) |  |
| CCOC(=O)C1CCCN(c2c(NCCN(C)C)c(=O)c2=O)C1 (centres undefined) | 1.36 (inactive) |  |
| CC(CC(=O)NCCc1c[nH]c2ccccc12)CC1=NS(=O)(=O)c2ccccc2N1 (centres undefined) | -1.46 (inactive) |  |
| COc1ccc(-c2cc3ccccc3n2CC(O)CN2CCN(CCO)CC2)cc1 (centres undefined) | -1.49 (inactive) |  |
| CCC(C(=O)O)N1C(=O)/C(=C/c2ccc(OC)cc2)SC1=S (centres undefined) | -2.97 (active) |  |
